TEAD-YAP block: TEAD-YAP interaction inhibition | HEK-TIYL cells, TEAD-Gal4/YAP UAS-luciferase luminescence | inhibition, % at 9.12 µM | actives 1.4% (n = 640,000) | AID 1259422; in the data active = inhibition above about 32%
FBW7 act: human FBW7 E3 ligase activation, primary screen. Q969H0. AlphaScreen FBW7–phospho-cyclin E peptide binding, activator screen. normalized activity (activation), % at 26.1 µM. actives 0.13% (n = 650,000). AID 1259310; in the data active = normalized activity above about 1.9%;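 note: purified mutant Fbw7 with reduced substrate affinity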
Target sequence (Q969H0 whole entry, looked up): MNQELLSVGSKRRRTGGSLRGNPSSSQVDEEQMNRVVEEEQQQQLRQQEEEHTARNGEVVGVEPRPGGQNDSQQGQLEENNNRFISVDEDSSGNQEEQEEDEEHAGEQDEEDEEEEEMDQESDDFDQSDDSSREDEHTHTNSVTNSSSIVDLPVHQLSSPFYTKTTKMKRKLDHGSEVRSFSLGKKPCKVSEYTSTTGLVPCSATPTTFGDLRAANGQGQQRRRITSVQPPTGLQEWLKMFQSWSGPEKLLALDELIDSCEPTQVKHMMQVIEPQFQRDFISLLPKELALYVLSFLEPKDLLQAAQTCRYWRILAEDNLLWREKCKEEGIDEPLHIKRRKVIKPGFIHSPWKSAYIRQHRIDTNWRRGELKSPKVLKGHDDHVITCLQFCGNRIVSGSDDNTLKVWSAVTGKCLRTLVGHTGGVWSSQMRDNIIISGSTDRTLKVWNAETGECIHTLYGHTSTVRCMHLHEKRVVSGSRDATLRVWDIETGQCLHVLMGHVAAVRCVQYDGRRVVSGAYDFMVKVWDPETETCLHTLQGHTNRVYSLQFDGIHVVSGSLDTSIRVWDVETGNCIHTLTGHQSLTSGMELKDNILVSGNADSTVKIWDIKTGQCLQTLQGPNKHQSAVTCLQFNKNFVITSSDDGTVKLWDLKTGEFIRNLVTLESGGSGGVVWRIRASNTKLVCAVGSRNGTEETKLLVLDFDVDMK
MITF primary: inhibitors of human MITF. AlphaScreen MITF homodimerization, bead proximity signal. O75030. actives 0.91% (n = 650,000). inhibition, % at 2.6 µM. AID 1259374; in the data active = inhibition above about 50%
GPR151 ag: activates the human receptor GPR151; Q8TDV0; PathHunter beta-arrestin GPR151 cells, luminescence; activation, % at 11.2 µM; actives 1% (n = 650,000); AID 1508602; in the data active = activation above about 4.9%
Of the large screens only hits and unclear results are named; the others gave an inactive call. Rows were chosen to be rich in hits. Some 3.4% of all compounds tested hit in one or more screens of this group.

CCc1ccc2oc(-c3ccc(C)c(N)c3)nc2c1	TEAD-YAP block 43.1
COc1ccc(-c2ccc(C(C)=O)cc2)cc1	none
CC(=O)C/C(=N/NC(N)=S)C(F)(F)F	TEAD-YAP block 55
COc1ccccc1-n1c(CNC(=O)c2ccccc2C(F)(F)F)nnc1SC	none
Cc1cccc(NC(c2ccccc2F)c2ccc3cccnc3c2O)n1 (stereo not drawn)	none
Cc1ccc(C(=O)Nc2c(C)ccc3nsnc23)cc1	none
COc1ccc(S(=O)(=O)Nc2cc(C)ccc2OC)cc1	TEAD-YAP block 58
COc1cccc(/C=N/NC(=O)c2cccc(N)c2)c1O	TEAD-YAP block 66.7
CCOC(=O)C1=C(C)N(CCOC)C(=O)/C1=C\c1ccc2c(c1)OCO2	none
Cc1cc(OCC(=O)Nc2ccc3oc(-c4ccccc4Br)nc3c2)cc(C)c1Cl	FBW7 act 2.0
CCC(=O)Nc1cccc2ncccc12	none
COc1ccccc1C(=O)NCc1nnc(SCC(=O)N2N=C(c3cccs3)CC2c2ccc(F)cc2)n1-c1ccc([N+](=O)[O-])cc1 (stereo not drawn)	none
Cc1ccc(-c2c(N3CCCCC3)c(=O)c2=O)cc1C	none
CCc1ccc(CN2CCN(S(=O)(=O)c3ccccc3[N+](=O)[O-])CC2)cc1	none
O=C(N/N=C/c1ccc(O)c2ncccc12)c1ccc(F)cc1	MITF primary 113
CCOC(=O)CNC(=O)c1sc2nc(C)nc(N(C)c3ccc(C(C)C)cc3)c2c1C	FBW7 act 2.3
CC1(C)C(C(=O)O)N2C(=O)C(NC(=O)C(C(=O)O)c3ccccc3)C2S1=O (stereo not drawn)	FBW7 act 2.5
COc1ccc(-c2nc(Nc3ccccc3)c3ncn(-c4ccsc4)c3n2)cn1	none
Cc1sc(NC(=O)COc2ccc(Cl)cc2Cl)c(C#N)c1C	none
CCOC(=O)N1CCc2c(sc(NC(=O)/C=C/c3ccccc3)c2C(N)=O)C1	TEAD-YAP block 40
O=C(NCC1CCCO1)c1ccc2c(=O)n(CC3CCCO3)c(SCC(=O)N3CCN(c4ccccc4)CC3)nc2c1 (stereo not drawn)	TEAD-YAP block 32
CCOC(=O)C1C(=O)CC(C)(O)C(C(=O)OCC)C1c1ccc(CC)cc1 (stereo not drawn)	none
NC(=O)C1CCCc2c1[nH]c1ccc(Cl)cc21 (stereo not drawn)	none
Cn1ccnc1Sc1ccc([N+](=O)[O-])c(C(F)(F)F)c1	none
COc1ccc(-n2c(C)c(C(C)=O)c3cc(OC(=O)c4ccc(C)cc4)ccc32)cc1	TEAD-YAP block 48
COc1ccc(/C(C)=N/Nc2nc(-c3cccnc3)nc3ccccc23)cc1OC	TEAD-YAP block 33
Cc1cccc(-n2ncc3c(N4CCOCC4)ncnc32)c1	TEAD-YAP block 93
COc1cccc2cc(-c3nc4ccccc4s3)c(=O)oc12	TEAD-YAP block 72
O=C(O)c1cc(S(=O)(=O)N2CCOCC2)ccc1O	none
Cc1cccc(CNC(=O)C2CC23CCN(C(=O)c2cc(-c4ccccc4)no2)CC3)n1 (stereo not drawn)	none
Cc1cc(C)nc(N/N=C/c2ccc(O)c(O)c2O)n1	MITF primary 52
O=C(O)CCc1ccc(-c2cnn3c(N4CCC(O)CC4)ccnc23)cc1	TEAD-YAP block 37
CCc1ccccc1Nc1nc(N)nc(CCl)n1	TEAD-YAP block 45
COc1ccc(-c2nc(NCCc3ccc(O)cc3)c3[nH]cnc3n2)cn1	TEAD-YAP block 33
C#Cc1ccc(CN2CCN(Cc3ccc(C)o3)C(CCO)C2)cc1 (stereo not drawn)	none
COc1ccccc1-c1csc(NC(=O)c2cc([N+](=O)[O-])ccc2Cl)n1	TEAD-YAP block 34
Cc1nc(CCNC(=O)c2cc(COc3ccc(F)cc3F)on2)sc1C	none
CC(=O)NC(c1ccc2c(c1)OCO2)c1cc(Cl)c2cccnc2c1O (stereo not drawn)	TEAD-YAP block 70.6
CC1(C)CC(=O)C2=C(C1)Nc1ccc3ncccc3c1C2c1cn[nH]c1-c1ccc(F)cc1 (stereo not drawn)	TEAD-YAP block 35
COCCCNc1nc2c(S(=O)(=O)c3ccccc3)nnn2c2ccccc12	none
COC(=O)c1c(OC(C)C)cc(=O)n2c1CCN(C(=O)c1cc(C)oc1C)CC2	none
Nc1cc(S(=O)(=O)Nc2ccc(SC(F)F)cc2)ccc1Cl	none
Oc1ccc(CCNc2nc(Nc3ccc(-n4ccnc4)cc3)nc3c2ncn3-c2ccsc2)cc1	TEAD-YAP block 61.6
Cc1cccc(OCC(=O)Nc2sc3c(c2C(N)=O)CCCC3)c1	TEAD-YAP block 53.0
COc1cc(/C=N/O)ccc1OCc1ccc(C(=O)O)cc1	TEAD-YAP block 94

Screening data as filed in PubChem.
